The list is not random: actives were taken first. Their share in the collection is about 19%.
HT1080 IDH1KD tx: kills HT-1080 cells with IDH1 knockdown. AID 686971. Potency, µM (titrated, usually from 46.1 µM), hits mostly cytotoxic. HT-1080 IDH1 knockdown viability, ATP luminescence, 48 h. hit rate 2% among 360,000
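HT-1080-IDH1KD cells (IDH1 knocked down), 750/well in RPMI with 5% FBS, treated with compound 48 h at 37 degrees C. Viability by CellTiter-Glo luminescence, normalised to DMSO and no-cell wells; concentration-response curves classed.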
DT40 TDP1 no CPT: qHTS for Inhibitors of human tyrosyl-DNA phosphodiesterase 1 (TDP1): qHTS in cells in absence of CPT. hit rate 15% among 420,000. Potency, µM (highest dose often 46.2 µM), hits mostly inhibitors. DT40 Tdp1-/- hTDP1 cells, no CPT, ATP luminescence, 48 h. AID 686978, 2013; also: nearly all actives have a fitted effect of over 55% in size
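Luminescent ATP content (CellTiter-Glo) served as the growth readout. Knockout chicken DT40 cells expressing human TDP1 were exposed to compounds without camptothecin for a minimum 48 hr at 37 °C.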
TDP1 cell CPT: growth inhibition of DT40 Tdp1-/-;hTDP1 cells with camptothecin (screen for TDP1 inhibitors); chicken DT40 Tdp1-/-;hTDP1 cells + 20 nM CPT, ATP luminescence, 48 h; hit rate 12% among 420,000; Potency, µM (series often up to 46.2 µM), most hits filed as inhibitors; also: nearly all actives have a fitted effect of over 55% in size
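Chicken DT40 Tdp1-/- cells complemented with human TDP1, 400 cells/well, exposed to compounds plus 20 nM camptothecin for at least 48 h at 37 C; viability read as ATP content by CellTiter-Glo luminescence.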
IL-1B inflam inh: inflammasome signaling inhibition, IL-1 beta readout; THP-1 LPS/ATP IL-1B secretion, AlphaLISA, 16 h; stronger effect = lower value; activity change, % at 57.5 µM; hit rate 4.7% among 360,000; AID 743279; in the data active = activity change below about -50%; inconclusive = mostly about -30% to -49%
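THP-1 cells pretreated 1 hr with compounds (up to 57.5 uM final), then stimulated with LPS (250 ng/mL final) plus ATP (1.25 mM final); secreted IL-1B measured by AlphaLISA after 16 hr, decreased signal indicating inhibition.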
HT1080NT lethal: kills 2HG-producing HT-1080-NT fibrosarcoma cells; HT-1080-NT fibrosarcoma viability, CellTiter-Glo ATP luminescence, 48 h; Potency, µM (doses to about 46.1 µM), most hits filed as cytotoxic; hit rate 1.6% among 360,000;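 also: NT is the 2HG producing partner of a matched IDH1 knockdown line; nearly all actives have a fitted effect of over 55% in size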
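Viability of the 2HG-overproducing fibrosarcoma line after 48 hours of compound exposure at 37 degrees C was determined by luminescence with CellTiter-Glo, and concentration-effect curves were then fitted and categorized.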
Hits are given with their value; 0 = inactive; ? = inconclusive; - = no result given; [ ] = remark or other dose. Unless noted, calls follow the shape of the dose curve; as a rule, active = well fitted curve in the direction sought with a large enough effect; inconclusive = small, poorly fitted or top-dose-only effect, or another doubt; inactive = no such curve, though single readings can be large; an effect the other way counts as inactive or inconclusive.

SMILES | HT1080 IDH1KD tx | DT40 TDP1 no CPT | TDP1 cell CPT | IL-1B inflam inh | HT1080NT lethal
CCc1ccc(S(=O)(=O)c2c(C(=O)c3ccc(C)c(C)c3)cnc3ccccc23)cc1 | - | 13µM | ? | - | -
CCc1ccc(NC(=O)CSc2ccc(-c3ccccn3)nn2)cc1 | 0 | 23µM | ? | 0 | ?
COC(=O)CNC(c1ccccc1)c1cc(Br)ccc1NC(=O)CNC(=O)OCc1ccccc1 (configuration not stated) | 20.6µM | ? | 0 | ? | ?
COC(=O)C1=C(C)N(Cc2ccccc2)C(=NCc2cc(OC)c(OC)c(OC)c2)N[C@H]1c1cccc(F)c1 | 0 | 8.2µM | 12µM | ? | 0
Cc1cccc(CNc2ccc(S(=O)(=O)N3CCCCC3)cc2)c1 | 0 | ? | 20.6µM | 0 | 0
COc1ccc(Cc2c(C3CCCCC3)nc3c(C)cc(Br)cn23)c(C)c1 | ? | 2.6µM | 2.6µM | 0 | ?
COc1ccc(Cl)cc1CNCCSc1nnnn1C | - | 0 | 0 | - | -
NC(=S)N=Nc1c(O)n(CC(=O)Nc2ccccc2)c2ccccc12 | ? | 0 | 0 | 0 | ?
O=C(Nc1ccccc1)NN(C(=O)CCl)c1ccccc1 | 4.6µM | 3.3µM | 3.3µM | -96 | 7.3µM
COC(=O)C[C@H]1C=C[C@@H](NC(=O)Cc2cccnc2)[C@@H](CO)O1 | 0 | 0 | 0 | 0 | 0
O=S(=O)(c1cccc(F)c1)N1CCN(c2ncnc3scc(-c4ccc(F)cc4)c23)CC1 | 0 | 12µM | 15µM | 0 | 0
COc1ccccc1-n1ccnc(SCC(=O)NCCc2ccccc2)c1=O | 0 | 0 | 0 | 0 | 0
O=C(Nc1ccc(Cc2ccncc2)cc1)c1cccc([N+](=O)[O-])c1 | 0 | ? | ? | 0 | 0
CCCc1cc(=O)oc2cc(C)c(CN3CCCC3)c(O)c12 | 0 | 16µM | ? | 0 | 0
Cc1cc(C)c(S(=O)(=O)Nc2ccccc2-c2ccccc2)c(C)c1 | 0 | 21µM | ? | 0 | 0
CCOc1ncccc1C(=O)N(CC)CC(=O)NCc1ccc(F)cc1 | 0 | 0 | 0 | 0 | 0
Cc1ccc2c(c1)c(=O)c1ccccc1n2CCCC(=O)Nc1ccc(C)c(C)c1 | - | 23µM | 23µM | - | -
Cc1ccccc1S(=O)(=O)N1C[C@H]2CON(C)[C@H]2C[C@H]1c1cccc(Br)c1 | 0 | ? | 0 | 0 | 0
O=[N+]([O-])c1ccc2c(c1)-c1ccccc1C2O (configuration not stated) | 0 | 13µM | ? | ? | 0
CCN(CC)c1ccc(C(=O)N2CCC(c3ccncc3)CC2)cc1 | - | 3.3µM | 21µM | - | -
CC(C)CC(NC(=O)OC(C)(C)C)c1cn([C@@H](Cc2cc3ccccc3[nH]2)C(=O)N2CCN(C(=O)OC(C)(C)C)CC2)nn1 (some centres not stated) | 0 | 18µM | 18µM | ? | 0
COc1cccc(C(O)c2nc(-c3ccc(F)cc3OC)cs2)c1 (configuration not stated) | 0 | ? | 0 | 0 | ?
CC(/C=C/c1ccc2c(c1)OCO2)=N/NC(=O)c1ccc(C)nc1 | 0 | 23µM | ? | 0 | 0
Cn1cnnc1Sc1cc(N2CCN(S(=O)(=O)c3ccc4ccccc4c3)CC2)ccc1[N+](=O)[O-] | 0 | ? | ? | 0 | 0
CC(CCN1C(N(C)C)=NC[C@@H]1C)c1ccccc1 (some centres not stated) | 0 | 0 | 0 | 0 | 0
SMILES | HT1080 IDH1KD tx | DT40 TDP1 no CPT | TDP1 cell CPT | IL-1B inflam inh | HT1080NT lethal
Clc1cccc(CN2CCN(Cc3ccco3)CC2)c1 | 0 | 0 | 0 | 0 | 0
N#CC1=C(N)Oc2cc(N)ccc2C1c1cccc(Br)c1 (configuration not stated) | ? | 1.5µM | 2.9µM | 0 | ?
CC(=O)c1c(C)[nH]c(C(=O)CN2CCN(S(=O)(=O)c3ccccc3[N+](=O)[O-])CC2)c1C | 0 | 13µM | 20.6µM | 0 | 0
C[C@H]1CN([C@@H](C)CO)C(=O)CCCn2nncc2CO[C@H]1CN(C)C(=O)Nc1ccc2c(c1)OCO2 | 0 | 0 | 0 | 0 | 0
COc1cc(NC(=O)c2cc3ccccc3cc2OC)ccc1NC(=O)c1cccs1 | 0 | 13µM | 23µM | -69 | 0
O=C1c2ccccc2C(c2nnnn2-c2ccc3c(c2)OCCO3)N1CCc1ccc(O)cc1 (configuration not stated) | 0 | ? | ? | 0 | 0
c1ccc(-c2ccccc2OCc2nnc3n2CCC3)cc1 | 0 | ? | 0 | 0 | 0
COc1ccc(N2CCN(C(=O)CCn3c(=O)c4cccn4c4cccnc43)CC2)cc1 | - | 0 | 0 | - | -
O=C(c1ccc(Br)cc1)N1CCN(S(=O)(=O)c2ccccc2)CC1 | 0 | ? | ? | 0 | 0
O=C(C1CCN(S(=O)(=O)c2c(Cl)cccc2Cl)CC1)N1CCCC1 | 0 | 0 | 0 | 0 | 0
COc1cc(-c2cc3nc(NCc4cccc(Cl)c4)ccn3n2)cc(OC)c1OC | 9.2µM | 5.2µM | 6.5µM | 0 | 16µM
COc1ccc(S(=O)(=O)N[C@H]2CC[C@H](CCNC(=O)c3ccccc3F)O[C@@H]2CO)cc1 | 0 | 0 | 0 | -77 | 0
O=C(COc1ccccc1)NNc1c2ccccc2nc2ccccc12 | ? | 13µM | ? | 0 | 0
CCNC(=S)NNC(=O)c1cc(-c2cccc(OCC)c2)nc2ccccc12 | 0 | 10µM | 15µM | 0 | ?
COc1ccc(-c2c(C)nn(-c3ccccc3)c2N)cc1OC | 0 | 0 | 0 | 0 | 0
CC(C)(C)C1CCc2c(sc(NC(=O)c3ccncc3)c2C(=O)Nc2ccccc2Cl)C1 (configuration not stated) | - | ? | 0 | - | -
N#Cc1c(C(F)(F)F)cc(=O)n2c1[nH]c1ccccc12 | 26µM | 15µM | 13µM | -74 | 4.6µM
CC(O)C(=O)N/N=C/c1cccc2ccccc12 (configuration not stated) | 0 | ? | 0 | 0 | 0
Cc1c(C(=O)Nc2ccc(C(=O)Nc3ccccc3)cc2)cccc1[N+](=O)[O-] | 0 | 0 | 0 | 0 | 0
Cc1nonc1NC(=O)CSc1nnnn1-c1ccccc1 | 0 | 0 | 0 | 0 | 0
CC(=O)OCC(=O)[C@@]1(O)CC[C@H]2[C@@H]3CCC4=CC(=O)C=C[C@]4(C)[C@@]3(F)[C@@H](O)C[C@@]21C | 0 | 0 | 0 | -56 | 0
CC(C)CNC(=O)COc1ncnc2sccc12 | 0 | 0 | 0 | 0 | 0
O=C(N/N=C/c1cn(-c2ccccc2)nc1-c1cccs1)c1ccc(Cl)cc1 | 0 | ? | ? | 0 | 0

Compound activity deposited in PubChem by National Center for Advancing Translational Sciences (NCATS).
